A selection: hits, their analogues and other compounds. The true share with any hit is near 21%.
ELG1 repair inh = inhibitors of ELG1-dependent DNA repair in HEK293T cells. AID 504467. hit rate 2.3% among 330,000. Potency, µM (top dose mostly 46.1 µM), actives largely listed as inhibitors. HEK293T ELG1-luciferase reporter, luminescence, 16 h; DNA damage induced by 5-fluorouridine; note: nearly all actives have a fitted effect of over 55% in size
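In this reporter screen, reduction of luminescence relative to DMSO vehicle indicated activity. Compounds and 5-fluorouridine were added together to 2,000 cells per well, incubated for 16 hr at 37 °C, then developed with ONE-Glo.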
IL1B secr inh = inflammasome signaling inhibition, IL-1 beta readout | THP-1 LPS/ATP IL-1B secretion, AlphaLISA, 16 h; hits give low values | activity change, % at 57.5 µM | hit rate 4.7% among 360,000; in the data active = activity change below about -50%; inconclusive = mostly about -30% to -49%
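THP-1 cells pretreated 1 hr with compounds (up to 57.5 uM final), then stimulated with LPS (250 ng/mL final) plus ATP (1.25 mM final); secreted IL-1B measured by AlphaLISA after 16 hr, decreased signal indicating inhibition.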
DT40 TDP1 no CPT = qHTS for Inhibitors of human tyrosyl-DNA phosphodiesterase 1 (TDP1): qHTS in cells in absence of CPT; DT40 Tdp1-/- hTDP1 cells, no CPT, ATP luminescence, 48 h; Potency, µM (series often up to 46.2 µM), actives largely listed as inhibitors; hit rate 15% among 420,000; AID 686978, 2013; note: nearly all actives have a fitted effect of over 55% in size
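Compound effects on proliferation are scored in DT40 Tdp1-/-;hTDP1 cells in the absence of CPT. ATP levels (CellTiter-Glo luminescence) are recorded after a ≥48 hr, 37 °C incubation.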
RORgamma inh = blocks mouse ROR gamma transcriptional activity; P51450; Drosophila S2 Gal4-RORgamma UAS-luciferase reporter, 20 h; Potency, µM (top dose mostly 53.6 µM), hits mostly inhibitors; hit rate 5.4% among 310,000; AID 2551; note: nearly all actives have a fitted effect of over 60% in size
Target sequence (P51450 whole entry, looked up, the tested form may be a part): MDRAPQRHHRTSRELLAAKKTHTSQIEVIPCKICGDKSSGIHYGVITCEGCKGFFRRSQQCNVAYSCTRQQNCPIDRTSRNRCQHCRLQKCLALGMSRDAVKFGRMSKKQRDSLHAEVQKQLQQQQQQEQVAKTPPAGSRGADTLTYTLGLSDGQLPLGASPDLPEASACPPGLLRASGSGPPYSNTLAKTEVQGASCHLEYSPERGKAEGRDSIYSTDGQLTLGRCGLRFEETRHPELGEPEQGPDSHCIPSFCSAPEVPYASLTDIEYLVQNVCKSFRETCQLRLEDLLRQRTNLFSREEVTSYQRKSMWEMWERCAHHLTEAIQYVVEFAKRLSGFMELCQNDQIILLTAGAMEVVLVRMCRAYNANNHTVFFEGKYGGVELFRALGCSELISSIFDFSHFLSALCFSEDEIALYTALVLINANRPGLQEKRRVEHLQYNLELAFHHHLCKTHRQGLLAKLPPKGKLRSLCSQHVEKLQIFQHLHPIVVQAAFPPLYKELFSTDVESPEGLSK
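Drosophila S2 cells stably expressing Gal4-DBD/mouse RORγ fusion under metallothionein promoter plus UAS-luciferase; compound 1 h, then 700 uM CuSO4 induction for 20 h at ambient temperature; inhibition read as reduced luminescence.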
VP16 counter = counter-screen for ROR gamma inhibitors: Gal4-VP16 reporter | hit rate 3.5% among 310,000 | Drosophila S2 Gal4-VP16 UAS-luciferase, luminescence, 20 h | Potency, µM (series often up to 53.6 µM), actives largely listed as inhibitors | AID 2546;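 note: Gal4-VP16 expression switched on by copper sulfate through the metallothionein promoter; nearly all actives have a fitted effect of over 50% in size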
TDP1 cell CPT = growth inhibition of DT40 Tdp1-/-;hTDP1 cells with camptothecin (screen for TDP1 inhibitors). chicken DT40 Tdp1-/-;hTDP1 cells + 20 nM CPT, ATP luminescence, 48 h. Potency, µM (titrated, usually from 46.2 µM), hits mostly inhibitors. hit rate 12% among 420,000; note: nearly all actives have a fitted effect of over 55% in size
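Cell growth measured by CellTiter-Glo luminescence after a minimum 48 h, 37 C compound exposure with 20 nM CPT in Tdp1-knockout DT40 cells stably expressing hTDP1, seeded 400/well; qHTS titration format.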
Hits are given with their value; . = inactive; ? = inconclusive; / = no result shown; [ ] = remark or other dose. Unless noted, calls come from the whole dose curve; as a rule, active = well fitted curve in the direction sought with a large enough effect; inconclusive = small, poorly fitted or top-dose-only effect, or another doubt; inactive = no such curve, though single readings can be large; an effect the other way counts as inactive or inconclusive.

SMILES	ELG1 repair inh	IL1B secr inh	DT40 TDP1 no CPT	RORgamma inh	VP16 counter	TDP1 cell CPT
Nc1nc2c(ncn2C2OC(CO)CC2O)c(=O)[nH]1 (stereo not drawn)	/	/	1.5µM	20µM	?	0.92µM
CCOC(=O)c1ccc(N2C(=O)c3n[nH]c(-c4cccs4)c3C2c2ccc(C)cc2)cc1 (stereo not drawn)	/	/	.	/	/	.
Cc1ccc(-n2ncc3c(NCc4ccco4)ncnc32)c(C)c1	.	.	?	?	.	?
Cc1nc(Cl)sc1C(=O)Nc1ccc(Cl)cc1	?	.	.	?	.	.
COc1ccc(S(=O)(=O)NCc2ccccn2)cc1NC(=O)c1ccccc1C	.	.	4.6µM	/	/	4.1µM
CC(C)C[C@@H](COCc1ccc(F)cc1)N1CCN(C(=O)c2cccc(C(F)(F)F)c2)CCC1=O	/	.	?	/	/	?
N#CC1=C2SCC(O)(c3ccccc3)N2C(=O)CC1c1cccs1 (stereo not drawn)	?	?	1µM	?	?	1.2µM
O=C(Nc1cccc(F)c1)c1cccnc1NCCc1ccccc1	.	-60	?	.	?	?
O=C(Nc1ccccc1)c1cc(C2CCCCN2S(=O)(=O)c2cccs2)on1 (stereo not drawn)	/	.	?	/	/	.
CCN(C(=O)CCC(=O)N(CC)c1ccccc1)c1ccccc1	.	.	?	?	.	?
CC(C)OC(=O)C(C#N)c1nc2ccccc2nc1N1CCCC1 (stereo not drawn)	.	.	?	.	.	.
CCOC(=O)c1scc(-c2ccc(C)cc2)c1S(=O)(=O)N1CCN(c2ccccc2)CC1	/	/	8.2µM	/	/	13µM
CCOc1ccc(Br)cc1C1C(C(=O)OC)=C(N)Oc2cc(N(C)C)ccc21 (stereo not drawn)	.	.	?	.	.	5.2µM
Cc1ccc2nc(-c3ccc(Cl)cc3)c(Cc3ccccc3C(F)(F)F)n2c1	/	.	?	/	/	25.9µM
CN(Cc1ccccc1F)Cc1cc(=O)oc2cc(O)c(Cl)cc12	.	.	16µM	.	.	15µM
Cc1ccc(-c2n[nH]c(=S)n2/N=C/c2ccc(C)s2)cc1	.	.	.	3.2µM	7.1µM	.
COc1ccc(-n2nc(C(=O)NCC(=O)Nc3cc(Cl)c(OC)cc3OC)c3ccccc3c2=O)cc1	?	.	.	.	.	.
COC(=O)c1sccc1S(=O)(=O)N(CC(=O)NCc1ccc(F)cc1)c1ccc(C)c(C)c1	/	/	.	/	/	?
Nc1nc2ccccc2n1C(=O)CCc1ccccc1	?	.	18µM	.	.	?
Nc1ccn(CCCNC2CCN(Cc3ccccc3)CC2)c(=O)n1	/	.	.	/	/	.
COc1cc(C(=O)N/N=C(\C)c2ccccn2)cc(OC)c1OC	.	.	8.2µM	.	.	12µM
O=C(CCC1N=C2c3ccccc3N=C(SCC(=O)Nc3ccccc3F)N2C1=O)NCc1ccco1 (stereo not drawn)	/	/	.	/	/	.
C1=Nc2c(Nc3ccccc3)ncnc2Oc2ccccc21	?	.	10.3µM	.	.	9.2µM
CC(C(=O)c1ccc(-c2ccccc2)cc1)[n+]1cccc(NC(=O)c2ccccc2)c1 (stereo not drawn)	.	?	15µM	.	.	18µM
Cc1c(-c2ccc(Cl)cc2)noc1C1CCN(CCc2ccccc2)CC1	/	/	15µM	.	.	?
SMILES	ELG1 repair inh	IL1B secr inh	DT40 TDP1 no CPT	RORgamma inh	VP16 counter	TDP1 cell CPT
COc1cccc(-n2ccn(CC(=O)NCCc3ccccc3)c(=O)c2=O)c1	.	.	.	.	.	.
CCCCCCn1cc(CN2CC(N(C)CC)CS2(=O)=O)nn1 (stereo not drawn)	/	.	.	/	/	.
CN(C)c1ccc(-c2nc3ccccc3c(=O)[nH]2)cc1	?	.	?	5.6µM	?	?
N#CCCn1c(=O)c(-c2cccs2)nc2cnc(Oc3ccccc3)nc21	/	/	?	.	.	.
CC(C)Cn1c2c(c(=O)[nH]c1=O)C(C(F)(F)F)(C(F)(F)F)N=C(CCC1CCCCC1)N2	.	.	4.1µM	?	11µM	6.5µM
CCCCCCN1C[C@H](n2cc(C3CC3)nn2)[C@@H](O)C[C@@H]1c1ccc(C)cc1	/	.	12µM	/	/	21µM
Cc1cccc(N2CCN(c3ncnc4c3nc3n4CCCCC3)CC2)c1C	/	/	?	/	/	26µM

Compound activity deposited in PubChem BioAssay by National Center for Advancing Translational Sciences (NCATS).
